Peg3 promoter: reduces Peg3 promoter-driven luciferase expression in HeLa | HeLa PEG-Prom luciferase reporter, luminescence, overnight | hit rate 1.7% among 360,000 | AID 588405 | inhibition, % at 20 µM;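 active = inhibition of at least 50% at 20 µM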
TRPM1 prom inh: MITF TRPM1 promoter inhibition in SK-MEL-5 cells | SK-MEL-5 TRPM1 promoter luciferase, 24 h | inhibition, % at 12.5 µM | hit rate 0.83% among 330,000;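 active = mean inhibition across replicates of 60% or more, whatever share of single replicates reaches that level; inconclusive = some that reach 60%, reason not given; inactive = mean inhibition across replicates below 60%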
EBV LMP1 NFkB: inhibitors of Epstein-Barr LMP1-induced NF-kappaB reporter; LMP1-induced NF-kappaB luciferase reporter cells, luminescence; inhibition, % at 12.5 µM; hit rate 0.69% among 350,000; in the data active = inhibition above about 41%; inconclusive = no clear call, values can overlap the other calls;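 note: 0% = neutral control wells and 100% = reference inhibitor control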
HIF-2a block: blocks HIF-2a reporter activity; hit rate 0.72% among 360,000; 786-0 RCC cells HIF-2a reporter, luciferase luminescence, overnight; AID 624352; inhibition, % at 18.8 µM;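 active = inhibition of the luminescence signal of 40% or more relative to plate controls, in a single-dose primary screen at 18.75 µM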
CF NFkB block: cystic fibrosis NF-kB activation inhibition. KKLEB NF-kB-GFP reporter, PAF-induced, GFP fluorescence overnight. inhibition, % at 5 µM. hit rate 0.86% among 360,000;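 active = at least 50% inhibition at 5 µM, scaled per plate between neutral and stimulator controls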;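 note: PAF is a Pseudomonas aeruginosa culture filtrate used as stimulus; plate controls were PAF-stimulated DMSO wells for no effect and unstimulated DMSO wells for full effect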
KKLEB cytotox: CF airway cell cytotoxicity counter-screen; hit rate 0.36% among 360,000; KKLEB CF airway cells viability, ATPlite luminescence, overnight; hits give low values; cells stimulated with P. aeruginosa culture filtrate; activity change (cytotoxicity), % at 5 µM;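 active = corrected activity change at or below -50% at 5 µM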
Mdm2 MdmX conf: Mdm2/MdmX (human) interaction inhibition, confirmed; shares compounds with HIF-2a block; hit rate 99% among 740; inhibition, % at 8 µM; SaOS-2 split-luciferase Mdm2/MdmX complementation, luminescence;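 active = mean inhibition of the luminescence signal across two replicates at or above 26 percent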
HIF-2a conf: confirmation of HIF-2a inhibitors. 786-0 RCC cells, HIF-2a luciferase reporter luminescence, overnight. hit rate 56% among 1,800. inhibition, % at 18.8 µM. shares compounds with HIF-2a block;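 active = mean inhibition across four replicates of at least 40 percent at the single tested concentration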
HIF-1a counter: counter-screen for HIF-2a inhibitors: HIF-1a inhibition in MiaPaCa-2 cells. shares compounds with HIF-2a block. inhibition, % at 18.8 µM. MiaPaCa-2 HIF-1a luciferase reporter, desferoxamine, overnight. hit rate 72% among 1,800;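 active = mean inhibition of the reporter signal across four replicates at the single tested dose of 50% or more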
* hit, by the source's call; ? = inconclusive; . = not tested or not shown. In the library only some 3% were active in any assay of this set; here they are far more common.

SMILES	Peg3 promoter	TRPM1 prom inh	EBV LMP1 NFkB	HIF-2a block	CF NFkB block	KKLEB cytotox	HIF-2a conf	HIF-1a counter	others
NC(=O)C(C(=O)/C=C/c1ccc(Cl)cc1)=C1SCCS1	61*	39	25	-2	34	4	.	.	Mdm2 MdmX conf=102*
O=C(COC(=O)CCCOc1ccc(Cl)cc1Cl)NCc1ccccc1	-3	-10	-1	64*	-23	5	63*	54*
O=c1c2ccccc2nc(-c2ccc([N+](=O)[O-])cc2)n1O	19	-1	7	14	-4	1	.	.
COc1ccc(C(O)c2ncc(-c3cccc4ccccc34)[nH]2)cc1F (configuration not stated)	28	.	.	2	4	-6	.	.
CC(C)(C)c1ccc(C(=O)N2CCNCC2)cc1	-3	-4	-9	-2	1	-10	.	.
O=C(C[C@H]1C[C@H](C(=O)N2CCCCC2)[C@@]2(CCc3ccccc3)c3[nH]c4ccc(Cl)cc4c3CCN2C1=O)NCCCn1ccnc1	33	24	12	76*	-1	6	12	98*
CC(C)N1CC2(CC(c3ccccc3C(F)(F)F)=NO2)CN1C(=O)c1ccco1 (configuration not stated)	2	.	16	-10	9	-7	.	.
O=C(C=C=Nc1ccccc1)C(=O)N=C=Cc1ccccc1	102*	82*	-10	75*	92*	-20	53*	101*
CCc1ccc(-c2nnn(CCC(=O)OC)n2)cc1	-27	16	?	87*	2	-5	94*	70*
COc1ccc(OC)c2sc(N(CCCN(C)C)C(=O)CCS(=O)(=O)c3ccccc3)nc12	109*	21	19	45*	86*	-30	37	60*
CN(c1ccc([N+](=O)[O-])cc1)c1cc2c(c3c1ccn3C)C1CCC2C1 (configuration not stated)	-31	.	.	-43	-5	8	.	.
CCOc1ccc(-c2cc(CCCC(=O)Nc3cc(OC)ccc3OC)no2)cc1	-38	49	17	57*	-11	21	79*	52*
CC(C)(C)C1CCC(CN2CCC(CN3C(=O)C(=O)NC[C@@H]3Cc3ccccc3)CC2)CC1 (some centres not stated)	1	-17	-2	-10	8	0	.	.
COc1ccccc1C=CC(=O)C=Cc1ccccc1OC	99*	74*	66*	70*	-179	-4	55*	100*
Nc1ccc(C2(c3ccc(N)cc3)c3ccccc3C(=O)c3ccccc32)cc1	44	7	0	42*	21	1	33	55*
CCN(Cc1ccccc1)c1ccc(/C=N/N=C(N)N)cc1	108*	64*	-10	93*	35	-18	3	108*	Mdm2 MdmX conf=103*
Cc1cc2nc(-c3ccc(SCc4ccc(C(=O)O)cc4)nc3)[nH]c2cc1C	-134	-21	-45	-188	-9	6	.	.
O=c1c2ccccc2sn1-c1ccc(F)cc1	-65	9	-3	-94	32	-9	.	.
O=C1C(C2=NC(C(=O)O)C3C(=O)N(c4ccccc4)C(=O)C23)=C(O)c2ccccc21 (configuration not stated)	15	-7	2	-1	4	-1	.	.
CN(Cc1ccccc1)C(=O)c1ccc(NC(=O)C2CCN(C(=O)OC(C)(C)C)CC2)cc1	49	34	30	-1	-18	8	.	.
COc1ccc([C@H]2C[C@@H](n3cc(COC(=O)c4ccccc4)nn3)[C@H](O)CN2Cc2cccs2)cc1	-5	.	-3	-22	-42	-1	.	.
CN1CCN(C(=O)c2cc3c(c(-c4cccc(-c5cc6ccccc6o5)c4)n2)[C@H](CCO)N(S(=O)C(C)(C)C)C3)CC1 (some centres not stated)	23	.	.	-30	-4	-2	.	.
Cc1c(N=O)c(-c2ccccc2)n(O)[n+]1[O-]	-2	.	6	7	13	0	.	.
COc1ccc(OC)c(C(=O)/C=C/c2ccccc2C(F)(F)F)c1	102*	15	1	74*	-4	-14	26	105*
NCCN1C(=O)S/C(=C\c2ccc3c(c2)OCO3)C1=O	-8	?	5	86*	-14	11	95*	67*
SMILES	Peg3 promoter	TRPM1 prom inh	EBV LMP1 NFkB	HIF-2a block	CF NFkB block	KKLEB cytotox	HIF-2a conf	HIF-1a counter	others
CCOc1ccc(/C=C/[N+](=O)[O-])c2ccccc12	99*	84*	75*	89*	7	-23	39	105*
CC1CC=C(O)C12OCC(C)(C)CO2 (configuration not stated)	2	10	-4	18	-26	-14	.	.
O=C(N/N=C/c1ccccc1)c1n[nH]c2c1CCCC2	-1	-8	24	-112	-2	-32	.	.
COc1ccc2cc3c(N)nn(C(=O)Cc4c[nH]c5ccccc45)c3nc2c1	106*	63*	75*	50*	86*	-26	30	102*	Mdm2 MdmX conf=102*
COc1cc(-c2cnc3c(NC=O)cc(-c4ccc(S(C)(=O)=O)cc4)cn23)cc(OC)c1OC	23	.	.	13	27	-11	.	.
COc1cc(C(O)c2nc(-c3csc4ccccc34)cs2)ccc1F (configuration not stated)	-25	.	.	-84	-1	-3	.	.
O=C(/C(=C/c1ccc(Cl)cc1)c1nc2ccccc2[nH]1)c1ccccc1	108*	84*	86*	91*	89*	-82*	43*	105*	Mdm2 MdmX conf=103*
Cc1ccc(C)c(OCc2ccc(C(=O)NN)o2)c1	-2	-8	-4	40*	-18	0	29	-4
CCc1[nH]nc2c1C(c1ccc(Br)s1)C(C#N)=C(N)O2 (configuration not stated)	11	13	8	41*	8	-1	9	12
Cc1cccc(CSC(Nc2ccc(F)cc2)=C(C#N)C#N)c1	62*	16	6	-2	42	-44	.	.	Mdm2 MdmX conf=94*
CC1CCC(C(C)C)C(OC(=O)Cn2c(-c3ccc(F)cc3)[n+](C)c3ccccc32)C1 (configuration not stated)	62*	80*	15	-6	50	-54*	.	.	Mdm2 MdmX conf=99*
Cc1cc(C)n(C(=O)/C(C#N)=N/Nc2cc(Cl)cc(Cl)c2)n1	34	32	9	5	57*	-62*	.	.	Mdm2 MdmX conf=95*
Cc1nc([N+](=O)[O-])c(Br)n1Cc1ccc(Cl)c(Cl)c1	104*	23	-9	70*	86*	-46	28	102*
Cc1cc(F)ccc1-c1cc(C(=O)N2CCN(c3ccncc3)CC2)[nH]n1	9	.	.	12	10	-15	.	.
